A selection: hits, their analogues and other compounds. The true share with any hit is near 1.1%.
PI4K2A inh = inhibitors of human PI4K2A; 0.13% of 420,000 active; activity change, negative = inhibition, % at 76.9 µM; Q9BTU6; purified PI4K2A, ADP-Glo luminescence, 1 h; hits give low values; AID 1346378; in the data active means activity change below about -50%; inconclusive means mostly about -30% to -49%;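 further: -100% = wells without enzyme as full effect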
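PI4K2A activity was measured by ADP-Glo luminescence: enzyme (4 ug/mL stock) and phosphatidylinositol (1.2 mM stock) in Tris pH 7.5/MgCl2/EGTA/Triton X-100 buffer were reacted with ATP (300 microM stock) for one hour at ambient temperature.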
TrxR1 substrate = rat thioredoxin reductase 1 substrate activity; O89049; purified TrxR1 substrate turnover, NADPH consumption readout; Potency, µM (series often up to 114 µM), for inactives: at the top dose activity change, negative = substrate turnover; 0.01% of 390,000 active; AID 588456; further: potency means the concentration at half of the fitted maximal effect; nearly all actives have a fitted effect of over 50% in size
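Rat TrxR1, dispensed at 90 nM, was prereduced with 400 uM NADPH (final) for 5 min at ~22 deg C, then incubated with compound 15 min before 400 uM selenite. A first-read NADPH fluorescence drop versus no-compound background flagged substrates.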
rTrxR1 inhibitor = blocks rat thioredoxin reductase 1 | O89049 | recombinant rTrxR1, NADPH fluorescence consumption, selenite substrate | Potency, µM (highest dose often 114 µM), without a hit: at the top dose activity change, negative = inhibition, most hits filed as inhibitors | 1% of 390,000 active | AID 588453; further: potency means the concentration at half of the fitted maximal effect; nearly all actives have a fitted effect of over 65% in size
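Rat TrxR1 (90 nM in the dispensed reagent) was pre-reduced with 400 uM NADPH for 5 min at room temperature, then incubated with compound for 15 min. After 400 uM selenite was added, NADPH fluorescence (Ex 340/Em 450 nm) was followed for 8 min.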
a7 integrin act = activators of alpha7 integrin expression for muscular dystrophy; alpha7betagal myoblasts, beta-gal FDG fluorescence, 48 h; Potency, µM (top dose mostly 38.3 µM), for the others: at the highest dose activation, most hits filed as activators; AID 624291; 0.064% of 350,000 active;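 further: potency means the concentration at half of the fitted maximal effect; 100% = response of the positive control SU9516; nearly all actives have a fitted effect of over 60% in size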
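Alpha7betagal+/- myoblasts (passage 13) were plated 16-24 hr, then exposed to compounds (1:260 dilution of DMSO stock) for 48 hours at 37C. After MPER lysis, β-galactosidase reporter activity was read as FDG fluorescence (ex 480/em 540) after 30 minutes.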
LDHA inh = blocks human lactate dehydrogenase A; P00338; purified LDHA, NADH/diaphorase-resazurin fluorescence; hits give low values; activity change, % (values are at about 110 or 230 µM); 0.15% of 480,000 active; AID 1347041; in the data active means activity change below about -30%; inconclusive means mostly about -25% to -30%;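 further: plate controls were DMSO wells for no effect and wells without enzyme for full effect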
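Human LDH5 (2 nM) was incubated with 0.06 mM NADH and 0.2 mM pyruvate for 5 min at room temperature in Tris pH 7.4. Remaining NADH was coupled through diaphorase/resazurin, and resorufin fluorescence was read at 0 and 20 min.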
GALK inhibitor = blocks human galactokinase activity; 0.007% of 270,000 active; Potency, µM (highest dose often 57.5 µM), without a hit: at the top dose activity change, negative = inhibition, hits mostly inhibitors; P51570; Purified GALK, Kinase-Glo residual ATP luminescence; further: potency means the concentration at half of the fitted maximal effect
Target sequence (P51570 whole entry, looked up): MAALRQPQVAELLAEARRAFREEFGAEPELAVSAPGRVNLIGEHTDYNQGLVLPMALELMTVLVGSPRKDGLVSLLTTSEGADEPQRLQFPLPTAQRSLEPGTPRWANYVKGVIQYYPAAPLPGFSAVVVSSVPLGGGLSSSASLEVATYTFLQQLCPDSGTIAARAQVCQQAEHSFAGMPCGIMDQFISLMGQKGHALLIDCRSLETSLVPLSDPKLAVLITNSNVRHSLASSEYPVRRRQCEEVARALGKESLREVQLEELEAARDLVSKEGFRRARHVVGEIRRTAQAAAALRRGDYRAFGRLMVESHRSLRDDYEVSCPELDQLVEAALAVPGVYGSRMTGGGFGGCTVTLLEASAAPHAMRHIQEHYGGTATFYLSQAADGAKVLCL
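5 nM enzyme, 35 uM ATP, 100 uM galactose, 20 mM HEPES pH8.0, 5 mM MgCl2; 1 h RT; residual ATP by Kinase-Glo Plus luminescence, qHTS format.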
Active calls of the source: *; ? = inconclusive; · = no result shown; [ ] = another dose, or the depositor's remark. Unless noted, the call rests on the fitted dose curve; in most records, active means well fitted curve in the direction sought with a large enough effect; inconclusive means small, poorly fitted or top-dose-only effect, or another doubt; inactive means no such curve, though single readings can be large; an effect the other way counts as inactive or inconclusive. Unless noted, on the % scale 0 is the no-effect control and ±100 the full control effect.

SMILES	PI4K2A inh	TrxR1 substrate	rTrxR1 inhibitor	a7 integrin act	LDHA inh	GALK inhibitor
CCOc1ccc(NC(=O)c2nn(-c3ccccc3OC)c(=O)c3ccccc23)cc1	·	·	·	·	1	·
O=Cc1ccc(OCc2cccc(Br)c2)cc1	·	·	·	·	5	·
COCCCNC(=O)CN(C)C(=O)CCc1ncc(-c2ccccc2)o1	·	·	·	·	-1	·
CCCn1nc(C(=O)Nc2ccc(F)c(S(=O)(=O)N3CCOCC3)c2)c2ccccc2c1=O	·	·	·	·	14	·
CC(=O)Oc1oc(-c2ccccc2)nc1C=Nc1ccccc1	-4	-13%	40µM*	11%	-12	-1%
COc1cccc(NC(=O)c2csc3c2CCCC3)c1	-1	-8%[57.1 µM]	23%[57.1 µM]	7%	-2	-2%
CCN1CCN(C(=O)/C=C/c2ccc(C(C)C)cc2)CC1	1	-5%	-2%	37%	-4	·
c1ccc2sc(-c3ccc4c(c3)OCO4)nc2c1	-68*	112%	37%	-3%	0	10%
COCCOc1nc2c(c(=O)n(C)c(=O)n2C)n1Cc1ccccc1	·	·	·	·	2	·
O=C(N/N=C/c1ccc(N2CCCCC2)o1)c1ccccc1	-6	-3%	2.8µM*	-56%	19	3%
O=C(Cc1ccc(Cl)cc1)Nc1ccccc1Sc1ccccc1	3	-10%	-12%	6%	-12	0%
CCc1cc(=O)oc2c(C)c(OC(C)C(=O)NCc3ccncc3)ccc12 (stereo unspecified)	·	·	·	·	4	·
NC(CO)C(=O)NNCc1ccc(O)c(O)c1O (stereo unspecified)	-2	12%[57.1 µM]	6µM*	·	4	-1%
CCc1ccc(NC(=O)C(C)Sc2nc(-c3ccco3)c(C#N)c(=O)[nH]2)cc1 (stereo unspecified)	-5	5%	18µM*	0%	-2	7%
CCOc1cc(/C=C2\NC(=O)NC2=O)cc(Cl)c1O	·	·	·	·	6	·
CC(C)C(C)NC(=O)CSc1ccc2ccccc2n1 (stereo unspecified)	·	·	·	·	-32*	·
CCCCCCC(=O)N(O)C1CC(=O)N(c2ccc(Br)cc2)C1=O (stereo unspecified)	5	-3%	22µM*	-68%	0	-3%
CN1N/C(=C\c2ccccc2)N=C2C(=O)N(C)C(=O)N=C21	·	10µM*	14µM*	·	24	·
Cc1nc(CNC(=O)N(C)Cc2ccc3c(c2)OCO3)cs1	·	·	·	·	-11	·
CCCCC(=O)/C=C/n1c(=S)oc2ccccc21	0	-5%	2.2µM*	-65%	-6	1%
Cn1c(=O)c2nc(SCc3ccc(F)cc3)n(C)c2n(C)c1=O	·	·	·	·	8	·
COC(=O)C1=C(C)N(c2ccc(OC)c(OC)c2)C(=O)/C1=C\c1ccco1	6	0%	28µM*	-6%	-1	-1%
O=C(O)C1Nc2c(Cl)cc(Cl)c(Cl)c2C2C=CCC12 (stereo unspecified)	-6	-1%	?	17%	13	·
Cn1nc(-c2ccc(F)cc2)nc2c(=O)n(C)c(=O)nc1-2	·	22µM*	28µM*	·	25	·
O=C(O)C1Nc2c(O)cccc2C2C=CCC12 (stereo unspecified)	?	-8%	35µM*	-45%	9	1%
SMILES	PI4K2A inh	TrxR1 substrate	rTrxR1 inhibitor	a7 integrin act	LDHA inh	GALK inhibitor
Cc1ccc(CNC(=O)c2cc3c(s2)-c2cc(C)sc2CC3)cc1	·	·	·	·	1	·
O=C(CCl)Nc1cc(S(=O)(=O)N2CCCCCC2)ccc1Cl	4	-11%	7.9µM*	-62%	-4	-3%
COc1cc2ccccc2cc1C(=O)N1CCN(CC(=O)Nc2cccc(F)c2)CC1	·	·	·	·	-4	·
COc1cc(C(=O)OCC(=O)NC2CCS(=O)(=O)C2)c([N+](=O)[O-])cc1OC (stereo unspecified)	0	-3%[57.1 µM]	4%[57.1 µM]	2%	-2	-2%
CCc1cccc(CC)c1NC(=O)CCc1ncc(-c2ccccc2)o1	·	·	·	·	0	·
Cc1ccc(C)c2c1NC(C(=O)O)C1CC=CC21 (stereo unspecified)	·	6%	3.2µM*	·	7	·
COCCN1C=C(C(=O)OC)C(c2cc(Br)c(OC)c(OC)c2)C(C(=O)OC)=C1	2	539%	-19%	3%	-9	0%
O=C(CCCc1nc2ccccc2s1)N1CCCC1c1ccc(F)cc1 (stereo unspecified)	·	·	·	·	1	·
Fc1ccc(CSc2ccc(-c3ccco3)nn2)cc1	-4	-1%	?	9%	-5	0%
CC(=O)n1cc(N(C(=O)CCl)c2ccc(Cl)cc2)c2ccccc21	24	-3%	0.71µM*	-3%	3	-2%
Cc1ccc2ncn(Cc3ncc(-c4cccc(Cl)c4)o3)c(=O)c2c1	·	·	·	·	4	·
CCN(CC)CCC(=O)N1C/C(=C/c2ccccc2)C(=O)/C(=C\c2ccccc2)C1	-19	9%[57.1 µM]	-62%[57.1 µM]	-50%	-2	·
Cc1ccc(C(=O)CCS(=O)(=O)c2ccc(F)cc2)cc1	25	-11%	1.1µM*	-40%	-9	-6%
O=C(c1ccccc1)c1ccccc1N1C(=O)C=CC1=O	4	13%[57.1 µM]	2.2µM*	-38%	-7	1%
Cc1ccc(OCCOC(=O)CN2C(=O)NC3(CCCC3)C2=O)cc1	-2	-5%[57.1 µM]	-19%[57.1 µM]	16%	-1	·
Cc1cc2oc(=O)cc(COC(=O)CCCN=C3NS(=O)(=O)c4ccccc43)c2cc1C	·	·	·	·	6	·
CCOC(=O)C1CCN(c2ccc(-c3cccs3)nn2)CC1	-69*	-4%	-15%	16%	0	19%
CCc1ccc(-c2cc(C)no2)cc1S(=O)(=O)Nc1cc(Cl)ccc1OC	·	·	·	·	2	·
COC(=O)c1[nH]c(C)c(/C(O)=C2\C(=O)C(=O)N(CCCn3ccnc3)C2c2cccc(OC)c2)c1C (stereo unspecified)	·	·	·	·	-40*	·
O=C(N/N=C/C=C/c1ccco1)/C(=C/c1ccccc1)NC(=O)c1ccccc1	?	-7%[57.1 µM]	20µM*	-2%	12	-1%
O=C(CN1CCCC1)Nc1ccccc1Sc1ccccc1	3	9%[57.1 µM]	23%[57.1 µM]	-16%	-3	-1%
O=C(Nc1ccccc1)c1ccc(Nc2c([N+](=O)[O-])cc([N+](=O)[O-])c3ccccc23)cc1	-1	-17%	-16%	11%	-2	-1%
CC(C)N(Cc1ccccc1)S(=O)(=O)c1cccc2nsnc12	·	·	·	·	4	·
Cc1ccc(C(=O)c2ccc(C)cc2)cc1	-3	-10%	6%	-2%	-3	1%
CCOc1ccc(-c2nc(S(=O)(=O)c3ccccc3)c(N3CCC(C(N)=O)CC3)o2)cc1	5	-6%	45µM*	-7%	-1	-2%
C=C1C(=O)O[C@@H]2[C@H]1CC[C@H](C)[C@]1(O)CCC(=O)[C@@]21C	-2	4%	6%	-72%	-3	2%
COc1cccc(/C=N/NC(=S)Nc2cccc(C(=O)O)c2)c1O	-16	-2%	-30%	20%	-47*	-3%
